TbREL1 primary – TbREL1 inhibition, primary screen | TbREL1 RNA ligation, FRET fluorescence | inhibition, % at 9.66 µM | 0.49% of 89,000 active | AID 1117264;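 active = inhibition above the mean inhibition across all screened compounds plus 3 SD, cut at about 11% in these data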;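 also: 0% = plate median of test wells and 100% = NSC42067 control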
Target sequence (P86926 whole entry, looked up): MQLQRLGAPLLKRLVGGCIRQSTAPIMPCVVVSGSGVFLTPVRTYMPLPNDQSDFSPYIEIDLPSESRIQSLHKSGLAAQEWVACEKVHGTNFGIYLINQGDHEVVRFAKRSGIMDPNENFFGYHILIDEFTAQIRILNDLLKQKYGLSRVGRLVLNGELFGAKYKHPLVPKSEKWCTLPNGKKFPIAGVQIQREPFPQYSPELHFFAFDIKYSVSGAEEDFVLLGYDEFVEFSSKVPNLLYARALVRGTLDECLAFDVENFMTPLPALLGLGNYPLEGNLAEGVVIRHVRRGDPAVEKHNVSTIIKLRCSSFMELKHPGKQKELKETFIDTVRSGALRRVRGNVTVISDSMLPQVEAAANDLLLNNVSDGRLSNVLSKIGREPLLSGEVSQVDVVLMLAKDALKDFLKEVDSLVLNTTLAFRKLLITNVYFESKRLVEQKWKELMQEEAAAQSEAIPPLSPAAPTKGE
TbREL1 conf – TbREL1 inhibition, confirmation | 37% of 390 active | TbREL1 RNA ligation, FRET fluorescence | inhibition, % at 9.66 µM | shares compounds with TbREL1 primary;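 active = mean inhibition across replicates above a set limit taken from the earlier primary screen, cut at about 11% in these data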;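 also: 0% = REL1 with substrate and DMSO and 100% = REL1 plus control inhibitor NSC42067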
Starred values were filed as active, the others as inactive. Only a selection was taken, and hits are over-represented in it overall.

SMILES	TbREL1 primary	others
COc1cc(/C=N/n2c(-c3cc(-c4ccccc4)n[nH]3)n[nH]c2=S)ccc1OCc1ccccc1	-5.9
CN=C1S/C(=C/c2cc(C)n(Cc3ccccc3)c2C)C(=O)N1C	-1.0
COC1=CC(=O)c2nc(Cl)ccc2C1=O	20.1*	TbREL1 conf=29.9*
O=C(CNS(=O)(=O)c1cccs1)N1CCN(c2ncccn2)CC1	4.1
COc1ccc(CNC(=O)O[C@H]2CC[C@@]34CCCN3C(=O)CCC[C@H]4C2)cc1	-2.1
CCOC(=O)c1csc(NC(=O)C2CCCN(S(=O)(=O)c3ccc(Br)s3)C2)n1 (centres undefined)	1.4
CC(C)c1ccc(NC(=O)Nc2nc(C(N)CCc3ccccc3)cs2)cc1 (centres undefined)	7.4
O=C1CC(=O)N(Cc2cccs2)C(=O)N1	3.6
O=C(CN(C(=O)OCC1c2ccccc2-c2ccccc21)[C@@H](Cc1ccccc1)C(=O)O)OCc1ccc(C(=O)NCc2ccccc2)cc1	4.5
NC(COCc1ccccc1)c1csc(Nc2ccc(C(F)(F)F)cn2)n1 (centres undefined)	8.8
CCc1ccc(CCNC(=O)OC2CC3CC2[C@H]2CCCCN2[C@H]3C)cc1 (some centres undefined)	0.9
COC(=O)c1sccc1NC(=O)c1cccc(OC)c1	50.5*	TbREL1 conf=1.8
CCOc1ccc(OCCSc2nc(C)cc(=O)[nH]2)cc1	11.1*	TbREL1 conf=3.2
CCC[C@H]1[C@@H](NC(=O)C2CCCCC2)CC[C@@]23CCCN2C(=O)CCC[C@@H]13	35.9*	TbREL1 conf=0.2
CN(Cc1ccc(F)cc1)C(=O)CN1C(=O)C2(OCCCO2)c2ccccc21	-4.0
CCCCCCCC(=O)N[C@H]1CC[C@@]23CCCN2C(=O)CCC[C@H]3[C@H]1CCC	1.1
COC(=O)C1=C(C)N(Cc2ccccc2)C(=NCc2ccc3c(c2)OCO3)N[C@H]1c1ccccc1	9.2
COc1ccc(C=NNC(=O)c2cc(-c3ccc(C)c(C)c3)n[nH]2)cc1OCc1ccccc1	3.4
CCCCN(C)C(=O)c1ccc(Nc2nc(C(N)Cc3ccc(C(F)(F)F)cc3)cs2)nc1 (centres undefined)	17.4*	TbREL1 conf=13.0*
C#CCOCCOCCOCCNc1nc(N2CCOCC2)nc(N2CCN(C(=O)CCCCCCCCCCNC(=O)[C@H](CO)n3cc(CCCSC)nn3)CC2)n1	-3.3
O=C(COC(=O)c1ccc(Sc2ncn[nH]2)c([N+](=O)[O-])c1)Nc1cccc(Cl)c1F	-3.8
Cc1ccc2nc(-c3ccc(NC(=O)CSc4nnc(-c5cccc(Cl)c5)n4Cc4ccco4)cc3)sc2c1	2.2
O=c1cc(CN2CCCc3ccccc32)nc2sccn12	3.0
COc1cccc(C=NNC(=O)CSc2nc3ccccc3[nH]2)c1O	-5.6
COc1ccc(-c2cc(-c3nnc(SCC(=O)Nc4ccc(OCc5ccccc5)cc4)n3N)[nH]n2)cc1	-0.1
SMILES	TbREL1 primary	others
CCCCN(C)C(=O)C1CCN(S(=O)(=O)c2ccc3[nH]c(=O)oc3c2)CC1	10.6
CCCCn1cnc2c(oc3ccccc32)c1=O	2.9
CCOC(=O)c1ccc(NC2c3ncccc3C(=O)N2Cc2ccc(F)cc2)cc1 (centres undefined)	4.8
COc1ccc(OC)c(-c2nnc(SCC(=O)N3CCOCC3)o2)c1	0.0
NC(=O)[C@H]1CC2(CC(c3cccc(NC(=O)[C@H]4CCC(=O)N4)c3)=NO2)CN1C(=O)c1ccccc1 (some centres undefined)	20.1*	TbREL1 conf=25.7*
O=C(NCc1ccccc1Cl)C1CCC(CNS(=O)(=O)c2cccc3cccnc23)CC1 (centres undefined)	3.7
Nc1nc(Nc2cccc(Cl)c2)nc(NCc2ccco2)c1[N+](=O)[O-]	11.1*
C=CC[C@@H]1NN2C(=O)[C@@H](C)[C@@H]3c4ccccc4C=NN3[C@@H]2c2ccccc21	0.9
CC(C)(C)c1ccc(C(=O)Nc2ccc(Cl)cc2)cc1	1.6
CCCCCCSc1ccc(-c2nc3ccc(Cl)cn3c2NCCCC)cc1OC	-0.9
O=C(Cc1ccccc1)NCC(=O)Nc1cccc(Br)c1	-0.1
O=C(NCc1ccccc1CN1CCCC1)c1cc2cc(Cl)ccc2o1	12.1*	TbREL1 conf=4.2
CC(=O)Nc1sc2c(c1-c1nc3ccccc3s1)CCCN(C(C)C)C2	-0.5
Cc1nc(C)n(CC(O)COc2ccc3ccccc3c2)n1 (centres undefined)	-2.6
CCOc1ccc(/C=C2\NCCc3cc(OCC)c(OCC)cc32)cc1OCC	7.9
O=C(O)c1cnn2c(C(F)(F)F)cc(-c3ccco3)nc12	5.7
Cc1ccccc1CN1CCCCC(NC(=O)Nc2ccccc2-c2ccccc2)C1=O (centres undefined)	1.4
O=C(CCC(=O)N1CCN(C2c3ccccc3-c3ccccc32)CC1)Nc1nnc(C(F)(F)F)s1	-0.1
COc1ccc(C(=O)NCCS(=O)(=O)NCCc2ccccc2)cc1	1.7
C=CC[C@@H](Cc1ccc(F)cc1)C(=O)OC[C@@H]1CCCN1C(=O)[C@@H](CC=C)CC(=O)NCCO	-2.3
CCCC1CCC2(CC1)CCC2OC(=S)Nc1ccccc1Br (centres undefined)	0.0
CCCC1S/C(=N/N=C/c2ccco2)NC1=O (centres undefined)	1.9
CC(C)C[C@@H](CNCC(=O)[C@H](C)NC(=O)c1[nH]cnc1C(=O)N[C@@H](C)CN)NC(=O)c1nc[nH]c1C(=O)N[C@@H](Cc1ccccc1)C(=O)O	11.5*	TbREL1 conf=5.8
CC1CCC(C(C)C)C(OC(=O)Cn2c(-c3ccc(Br)cc3)[n+](C)c3ccccc32)C1 (centres undefined)	9.2
COC(=O)C1=C(C)N(Cc2cccc(C(F)(F)F)c2)C(=NCc2cc(OC)c(OC)c(OC)c2)NC1CCc1ccccc1 (centres undefined)	11.8*	TbREL1 conf=19.7*
SMILES	TbREL1 primary	others
COc1ccc(/C=N\NC(=O)CN2CCN(Cc3ccccc3)CC2)cc1OCc1ccccc1	-4.0
O=C(CSc1nnc(-c2cccnc2)n1Cc1ccco1)Nc1ccc(F)cc1Cl	-2.2
CCCC1CCC2(CC1)CCC2OC(=O)Nc1cc(C)cc(C)c1 (centres undefined)	0.0
O=C(Nc1sc2c(c1-c1nc3ccccc3s1)CCNC2)C(F)(F)F	5.1
COc1ccc(CC(N)c2csc(Nc3ccc(C(C)=O)cc3)n2)cc1 (centres undefined)	3.0
COc1ccc(OC)c(S(=O)(=O)N2CCCCC2C(=O)N2CCN(c3ccc(F)cc3)CC2)c1 (centres undefined)	-4.0
COc1ccc(C(=O)NN)cc1COc1ccc(Br)cc1	6.4
C[N+]1=C2N[C@@H](c3ccccc3)CC(=O)N2/C(=C\c2ccccc2)[C@@H]1Cc1ccccc1	-1.8
NS(=O)(=O)c1ccc(F)c(C(=O)O)c1	3.4
COC(=O)C1=C(C)N(Cc2ccc(C(F)(F)F)cc2)C(=NCc2ccc(OC)cc2)NC1c1ccccc1C(F)(F)F (centres undefined)	17.2*	TbREL1 conf=14.2*
Oc1ccc(Nc2ccccc2F)c2cccnc12	17.4*	TbREL1 conf=-9.4

High-throughput results: PubChem, The Scripps Research Institute Molecular Screening Center
